Laboratory results published in ChEMBL document CHEMBL3433997, “St. Jude Leishmania screening dataset” (2016).

Target: Hexose transporter 1 (Plasmodium falciparum) (UniProt O97467)
Experiment: ST_JUDE_LEISH: Cytotoxicity at 2uM final concentration against transgenic Leishmania Mexicana promastigotes LmPfHT that are glucose transport deficient and complemented with the Plasmodium falciparum hexose transporter. Activity is measured by DNA content using SYBR green in vitro
Format: functional

Structure (SMILES)	inhibition [%]
O=C(CCc1c[nH]cn1)Nc1cccc(-c2ccc(-c3nc4ccccc4[nH]3)s2)c1	4.04
Fc1ccc(NC(S)=NN=Cc2ccccn2)cc1	2.09
COc1ccc(C=NNc2nc(O)cc(-c3ccccc3)n2)cc1OC	-1.28
NC1=NC(c2ccccc2)(c2ccccc2)C(=O)N1CCCCc1ccccn1	-0.95
O=C(Nc1ccsc1)Nc1cccc(-c2ccc(-c3nc4cc(C(F)(F)F)ccc4[nH]3)cc2)c1	6.27
COc1ccc(C2CCN(CCN3CCC(NC(=O)c4ccc(-c5cccc(C(F)(F)F)c5C(F)(F)F)cc4)CC3)CC2)c(OC)c1	1.29
CC1(C)N=C(N)N=C(NOCc2ccc(Cl)c(Cl)c2)N1	1.13
CC(C)(C)c1ccc(NC(=O)Nc2ccc(Cn3ncc(N4CCCNCC4)c(Cl)c3=O)cc2)cc1	6.82
NC(=O)c1cccc(C(=O)Nc2cccc(-c3csc(-c4nc5ccccc5[nH]4)c3)c2)c1	2.2
COc1cc(Cc2cnc(N)nc2N)cc(OCCCCCCN2C(=O)c3ccccc3C2=O)c1OC	4.53
COc1ccc2nccc([C@@H](O)CN3CCC(NCc4cnc5c(c4)NC(=O)CS5)C(F)C3)c2c1 (stereo not given in full)	-0.31
O=C(Nc1ccc2[nH]c(-c3ccccc3)nc2c1)c1cc(-c2ccc3c(c2)OCCO3)n[nH]1	11.6
CC1(C)NC(N)=NC(=N)N1OCc1nc(N)nc(Nc2ccccc2)n1	5.4
Brc1ccsc1-c1nc(NCCC(c2ccccc2)c2ccccc2)no1	0.55
O=C(Nc1cccc(C(F)(F)F)c1)NC1CCN(c2ccnc3cc(Cl)ccc23)C1 (stereo not given)	-2.13
COc1ccc2ncc(Cl)c(CCN3CCC(NCc4ccc5c(n4)NC(=O)CO5)CC3)c2c1	5.92
Clc1cccc(C=NN=c2cc[nH]c3ccccc23)c1	2.56
CCN(CC)CCCNc1ncc2c(-c3ccc(NC(=O)Nc4cc(C(F)(F)F)ccc4F)cc3)nn(C)c2n1	4.18
Cn1c(NC(=O)CCCCCNC(=O)c2ccc(O)c(-c3ccc(Cl)c(Cl)c3)c2)nc2ccccc21	1.73
Cc1cc(-c2cccc(CNC3CCN(C)CC3)c2)ccc1S(=O)(=O)NCCc1ccccn1	-0.31

Structure (SMILES)	inhibition [%]
CCN(CC)CCN1C(=O)c2oc3ccc(F)cc3c(=O)c2C1c1cccc(Cl)c1 (stereo not given)	2.22
CC(C)C[C@H](NC(=O)c1cc2cc(OCCN3CCNCC3)ccc2o1)C(=O)NC1CC[C@@H](C)N(C(=O)Nc2ccc(Cl)cc2)CC1=O (stereo not given in full)	5.04
CCOc1cc(Cc2cnc(N)nc2N)ccc1OC	0.12
COCCOc1ccc(C(F)(F)F)cc1NC(=O)Cc1c(F)cccc1Cl	8.21
N=C(N)c1cc(Cl)cc(NC(=O)Nc2cc(Cl)cc(C(=N)N)c2)c1	1.25
CN(C)C(S)=NN=Cc1cccc(O)c1O	6.87
OCCNc1nc(Nc2cccc(O)c2)nc2ccccc12	3.14
CN(c1ccc(F)cc1)S(=O)(=O)c1ccc(Cl)c(C(=O)Nc2cccc(C#N)c2)c1	3.52
c1ccc2c(CNCCCCCCNCc3c(OCC4CC4)ccc4ccccc34)c(OCC3CC3)ccc2c1	69.8
O=C(Nc1ccccc1-c1ccccc1)C1CCCN1C(=O)Nc1ccc(Cl)cc1 (stereo not given)	-0.89
CCN(CC)CCN(CCCc1ccc(-c2ccc(C(F)(F)F)cc2)cc1)C(=O)Cn1c(CCc2cccc(F)c2F)nc(=O)c2ccccc21	2.91
CCOc1cc(Cc2cnc(N)nc2N)cc(OCC)c1OCC	1.8
CCOc1ccc(Cc2c(C)nc3nc(N)nc(N)c3c2C)cc1	41.5
N#Cc1ccc(-c2ccc(C(=O)NCCCCN3CC=C(c4ccc5c(c4OCC4CC4)CCCC5)CC3)cc2)cc1	1.41
COc1ccc(S(=O)(=O)NC2CCN(c3ccnc4cc(Cl)ccc34)C2)cc1 (stereo not given)	1.1
NC(=O)C1Cc2ccccc2CN1CC(=O)Nc1ccccc1Sc1ccccc1 (stereo not given)	2.07
FC(F)(F)COc1ccc(CNCCCCCCNCc2ccc(OCC(F)(F)F)c3ccccc23)c2ccccc12	107
CC(C)c1ccc(C(NC(=O)C2CCCCC2)c2ccc3cccnc3c2O)cc1 (stereo not given)	-0.57
CCOC(=O)c1ccc(NC(=O)Nc2ccc(-c3ccc(-c4nc5ccccc5[nH]4)cc3)cc2)cc1	3.36
CNC(=O)c1cncc(/C=C/c2ccccc2S(N)(=O)=O)c1	4.59
